Tgondii IFNg: T. gondii growth inhibition with IFN-gamma, primary screen, cell-based; activity change, negative = inhibition, % (concentration not given with the values); 69,000 tested, 3.8% active; AID 1259416, 2018; Toxoplasma gondii growth in IFN-gamma-treated host cells; active compounds read low; in the data active means activity change below about -70%, passing the limit was not always enough;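 further: host cells are HeLa cells infected with Toxoplasma gondii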
Active calls of the source: *. The entries come from a sample that favours hits as a whole.

For Nc1nc(-c2ccccc2)c(Br)c(=O)[nH]1 the results were Tgondii IFNg 2.
CCN1c2cc(C)ccc2-n2cccc2C12CCN(C(=O)Nc1cccc(Cl)c1)CC2 was read as Tgondii IFNg -82*.
Screening C=CCCc1n[nH]c(Cc2ccccc2)n1 returned Tgondii IFNg -39.
`CC(C)c1cc(C2CCCN2Cc2c[nH]c3ccccc23)on1` (stereo unspecified) gave Tgondii IFNg -24.
For COc1ccc2c(c1)CC(NCCCn1nc(C)nc1C)CC2 (stereo unspecified) the results were Tgondii IFNg 3.
Cc1cccc(CN2CCc3onc(CN(C)C)c3C2)n1 was read as Tgondii IFNg -2.
`c1ccc(Nc2ncnc3ccccc23)cc1` gave Tgondii IFNg -61.
O=C(NCc1cccnc1)c1ccccc1NS(=O)(=O)c1cccs1 was read as Tgondii IFNg 28.
`CSc1ccc(C2c3[nH]c4ccccc4c3CCN2C(=O)c2ccccc2Cl)cc1` (stereo unspecified) gave Tgondii IFNg 89.
COCc1cc(CN2CCC3(CC2)C(=O)NCCN3C)ccc1OC was read as Tgondii IFNg 8.
`Cc1ncc(-c2onc(C)c2C)c(CCNC(=O)Cc2ccccc2F)n1` gave Tgondii IFNg 31.
Cc1cc(C)n(-c2nnc(SCC(=O)Nc3ccccc3)c3ccccc23)n1 was read as Tgondii IFNg 3.
Cc1cc(C)c(NC(=O)Cn2c(=O)cc(-c3nc(C4CC4)no3)c3ccccc32)c(C)c1 was read as Tgondii IFNg -27.
Screening C[C@@H](Cn1nnc2ccccc21)NC(=O)c1ccc2c(c1)OCO2 returned Tgondii IFNg 65.
Screening COC(C)c1cccc(-c2cnc(-n3cnnc3)c(C)c2)c1 (stereo unspecified) returned Tgondii IFNg -11.
CCOc1cccc(C2c3[nH]c4ccccc4c3CCN2C(=O)c2ccccc2OC)c1 (stereo unspecified) was read as Tgondii IFNg -105*.
For COc1ccccc1CN(C(=O)c1ccc(N2CCOCC2)cc1)C1CCN(C)CC1 the results were Tgondii IFNg 9.
Screening CCN1CC2(CC1=O)CN(C(=O)C(C)C)CCN(S(=O)(=O)C1CC1)C2 (stereo unspecified) returned Tgondii IFNg 7.
Screening COC(=O)c1c(NCc2ccc(SC)cc2)c2cccc(Cl)c2[nH]c1=O returned Tgondii IFNg -79*.
`CCOc1ccc(-c2cnc(-c3cnc(CC)nc3)[nH]2)cc1` gave Tgondii IFNg -12.
For CCN1C(=O)CCc2cc(NS(=O)(=O)c3ccc(C)c(F)c3)ccc21 the results were Tgondii IFNg -72*.
`Fc1ccc(Cn2ncc3c2CN(c2ccc4ccccc4n2)C3)cc1` gave Tgondii IFNg -15.
CCc1noc(CN(CC)C(=O)CC2C(=O)Nc3cc(C)cc(C)c32)n1 (stereo unspecified) was read as Tgondii IFNg 41.
Screening O=C1NCC(=O)N2CCN(CC3=Cc4cc(Cl)ccc4OC3)CC12 (stereo unspecified) returned Tgondii IFNg -2.
`COc1ccc(-c2nc(C)c(CCNS(=O)(=O)c3ccc(C)c(C)c3)s2)cc1OC` gave Tgondii IFNg 282.
`c1ccc2c(CC3=NCCN3)cccc2c1` gave Tgondii IFNg -1.
Screening Cc1ccc(NC(=O)CN2C(=O)CCc3cc(S(=O)(=O)N4CCC(C)CC4)ccc32)cc1F returned Tgondii IFNg -47.
CCO[C@@H]1CCN(S(=O)(=O)N(C)C)[C@@H]2CCO[C@H]21 was read as Tgondii IFNg -82*.
`CCOc1ccc(C(=O)NCCc2csc(-c3cccc(C)c3)n2)cc1OCC` gave Tgondii IFNg inactive.
`Cc1cccc(OC2CN(C(=O)CCc3n[nH]c(C)c3C)C2)c1` gave Tgondii IFNg -1.
O=C(c1ccn[nH]1)N1CC[C@H]2CN(Cc3ccccc3)S(=O)(=O)[C@@H]2CC1 was read as Tgondii IFNg 1.
`Cc1ccc(-c2nc(Cn3nnc(-c4nc(-c5ccncc5)no4)c3C)c(C)o2)cc1` gave Tgondii IFNg -68.
Cc1ccc(-c2nc(CCNC(=O)C(=O)NC(C)c3ccccc3)cs2)cc1 (stereo unspecified) was read as Tgondii IFNg 86.
For Oc1c(Cl)cc(Cl)cc1C1Nc2cc(Cl)c(C(F)(F)F)cc2N1 (stereo unspecified) the results were Tgondii IFNg -88*.
For CC(C)(C)c1ccc(S(=O)(=O)N2CCc3nc(-c4ccccc4)sc3C2)cc1 the results were Tgondii IFNg 8.
Screening COc1ccccc1NC(=O)Cn1c(=O)cc(-c2nc(C3CC3)no2)c2ccccc21 returned Tgondii IFNg -8.
Cc1ccc(S(=O)(=O)N2CC(C(=O)Nc3cccc(F)c3)C3(CCOCC3)C2)cc1 (stereo unspecified) was read as Tgondii IFNg -75*.
`CN(C)CCOc1ccc(/C(=C(/CCCl)c2ccccc2)c2ccccc2)cc1` gave Tgondii IFNg -88*.
COc1ccc(-c2ccccc2NC(=O)CCN2C(=O)CCNC2=O)cc1 was read as Tgondii IFNg 1.
`CCCS(=O)(=O)N1C[C@H](OCc2csc(C)n2)[C@@H]2COC[C@@H]21` gave Tgondii IFNg 5.
Screening O=C(CCC1CCCC1)N1CCC2(CC1)Nc1ccc(Cl)cc1-n1cccc12 returned Tgondii IFNg 57.
For CSc1ccccc1NC(=O)CCC(=O)N1CCCN(C(=O)C2CC2)CC1 the results were Tgondii IFNg -53.
Screening O=C(c1nc(-c2cccc(F)c2)n2c1CCCCC2)N1CCCCCC1 returned Tgondii IFNg -87*.
Screening O=C(Cc1ccccc1)Nc1cccc(NC(=O)c2ccnnc2)c1 returned Tgondii IFNg 6.
For CO[C@@H]1CO[C@@]2(CCCN(C(=O)c3ccc4ncccc4c3)C2)C1 the results were Tgondii IFNg 1.
Screening C=CCSc1ncnc2c1sc1nc(C)cc(C)c12 returned Tgondii IFNg 99.
For C[C@H]1CN([C@@H](C)CO)C(=O)CCCn2nncc2CO[C@@H]1CN(C)C(=O)c1ccc(N2CCN(C)CC2)cc1 the results were Tgondii IFNg 177.
For Cc1ccccc1-c1noc(-c2cn(CC3CCCO3)nn2)n1 (stereo unspecified) the results were Tgondii IFNg 167.
For CN(C(=O)C(C)(C)Oc1cc(C(F)(F)F)n(C)n1)c1ccccc1 the results were Tgondii IFNg 4.
For O=C(CCC1C(=O)Nc2ccccc21)NCc1cc(Cl)c2c(c1)OCCCO2 (stereo unspecified) the results were Tgondii IFNg 1.
Screening COc1ccc(C(=O)Nc2ccc(-c3nc(Cn4nc(C)cc4C)c(C)o3)cc2)cc1F returned Tgondii IFNg 114.
For Cc1nccn1CCN(C)c1nc(C(C)(C)C)nc2c1cnn2C the results were Tgondii IFNg -12.
Cc1cc(C)n(Cc2nc(-c3ccc(NC(=O)c4ccc(F)c(Cl)c4)cc3)oc2C)n1 was read as Tgondii IFNg 308.
For COc1cccc(CNC(=O)Cn2ncc3c(N4CCCC4)ncnc32)c1 the results were Tgondii IFNg -32.
O=C(Nc1ccc(F)cc1F)c1c(O)c2cccnc2n(-c2ccccc2)c1=O was read as Tgondii IFNg -44.
For CC(=O)Nc1ccc(NC(=O)CN2C(=O)CCc3cc(S(=O)(=O)N4CCCCC4C)ccc32)cc1 (stereo unspecified) the results were Tgondii IFNg -6.
Screening Cc1c(CN(C)Cc2cccc(C(C)(C)C)c2O)cnn1C returned Tgondii IFNg -93*.
Screening COc1cccc(CN(C)Cc2cc3ccc(F)cc3[nH]c2=O)c1 returned Tgondii IFNg 10.
For O=C(O)c1cccc2c1C(=O)N(Cc1cccs1)C2 the results were Tgondii IFNg 44.
CCOC(=O)C1(Cc2ccccc2)CCN(Cc2ccc(Sc3nncn3C)o2)CC1 was read as Tgondii IFNg -6.
For CCOC(=O)c1c(NC(=O)CSc2nc(C)cc(C)n2)sc(C(C)=O)c1C the results were Tgondii IFNg -24.
